Screens from PubChem BioAssay.
Only some compounds are listed: those with a hit (about 8% of all), similar ones and a draw of the others.
SW480 rereplic: DNA re-replication induction in SW480 cells; SW480 DNA re-replication, Hoechst DNA content imaging, 48 h; Potency, µM (doses to about 46.1 µM), for the others: at the top dose re-replication activation, usual class: activators; AID 624297; hit rate 1.8% among 340,000; note: % of control where 0% means no effect; nearly all actives have a fitted effect of over 55% in size
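Image-based DNA-content assay: after two days of treatment, nuclei were labelled with the DNA dye Hoechst and imaged, and hits were compounds raising the count of nuclei showing high fluorescence intensity.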
HT1080NT lethal: kills 2HG-producing HT-1080-NT fibrosarcoma cells; HT-1080-NT fibrosarcoma viability, CellTiter-Glo ATP luminescence, 48 h; Potency, µM (highest dose often 46.1 µM), without a hit: at the highest dose activity, negative = less viability, usual class: cytotoxic; hit rate 1.6% among 360,000; AID 686970;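 note: NT is the 2HG producing partner of a matched IDH1 knockdown line; 0% = DMSO-treated cells and -100% = media-only wells without cells; nearly all actives have a fitted effect of over 55% in size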
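Fibrosarcoma NT cells, 750 per well in 5% FBS RPMI, were exposed to compound for 48 hours. Viability: CellTiter-Glo luminescence.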
HT1080 IDH1KD tx: HT-1080 IDH1 knockdown cell toxicity (counter line). HT-1080 IDH1 knockdown viability, ATP luminescence, 48 h. Potency, µM (top dose mostly 46.1 µM), for inactives: at the highest dose activity, negative = toxicity, actives largely listed as cytotoxic. hit rate 2% among 360,000;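 note: 0% = DMSO wells and -100% = cell-free medium wells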
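Using the IDH1-knockdown HT-1080 line run in the same batch and compound series as the NT line, viability after 48 h at 37 °C was determined by CellTiter-Glo luminescence and expressed as % activity.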
KB-3-1 tox: KB-3-1 parental cell cytotoxicity. KB-3-1 viability, CellTiter-Glo ATP luminescence, 72 h. Potency, µM (highest dose often 46.1 µM), usual class: cytotoxic. hit rate 1.4% among 400,000; note: % is set by controls: 0 for no effect and ±100 for the full control effect; nearly all actives have a fitted effect of over 60% in size
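Here the drug-naive KB-3-1 line serves as comparator for MDR sub-line selectivity; cells received compound titrations, 72 h at 37 °C, then CellTiter-Glo readout.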
MCF10A rerep: inducers of DNA re-replication in MCF 10A breast cells. Potency, µM (highest dose often 46.1 µM), for the others: at the top dose activity, positive = re-replication, hits mostly activators. hit rate 2.9% among 350,000. MCF 10A DNA re-replication, Hoechst nuclear intensity, 48 h. AID 624296; note: % of control where 0% means no effect; nearly all actives have a fitted effect of over 50% in size
KB-V1 cytotox: KB-V1 MDR subline cytotoxicity | KB-V1 MDR cells viability, CellTiter-Glo, 72 h | Potency, µM (top dose mostly 46.1 µM), usual class: cytotoxic | hit rate 3.4% among 400,000; note: % is set by controls: 0 for no effect and ±100 for the full control effect; nearly all actives have a fitted effect of over 60% in size
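KB-V1 MDR subline cells in DMEM (phenol-red free, 10% FBS) exposed to compounds in qHTS concentration series for 72 h at 37 degrees C. Viability read by CellTiter-Glo luminescence; concentration-effect curves fitted after normalization and correction.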
Active calls of the source: *; i = inactive; ? = inconclusive; · = no result given; [ ] = another dose, or the depositor's remark. Calls come from the whole dose curve; as a rule, active = well fitted curve in the direction sought with a large enough effect; inconclusive = small, poorly fitted or top-dose-only effect, or another doubt; inactive = no such curve, though single readings can be large; an effect the other way counts as inactive or inconclusive. Potency is the fitted concentration of half-maximal effect.

SMILES	SW480 rereplic	HT1080NT lethal	HT1080 IDH1KD tx	KB-3-1 tox	MCF10A rerep	KB-V1 cytotox
CCOC(=O)C(NC(=O)c1ccccc1Cl)(Nc1ccc(C)c(C)c1)C(F)(F)F (centres undefined)	4.1µM*	1%	0%	i	-68%	?
COc1ccc(-n2nnnc2SCC(=O)Nc2nc3c(s2)CCCC3)cc1	-6%	-21%	18µM*	i	16%	i
CCOC(=O)c1sc(N2C(=O)c3oc4ccc(C)cc4c(=O)c3C2c2ccccc2F)nc1C (centres undefined)	·	·	·	i	·	?
Nc1ccc(C(=O)Nc2cccc3ncccc23)cc1	2%	-7%	2%	i	15%	i
CCN1C(=O)/C(=C/c2cccs2)SC1=Nc1ccc(OC)cc1	-2%	10%	12%	i	2%	i
CCCCCCc1cc2cc(-c3nnc(-c4ccc(C)cc4)o3)c(=O)oc2cc1O	·	·	·	i	·	i
COCCSc1nnc(NC(=O)Cc2ccccc2OC)s1	0%	14%	17%	i	5%	18µM*
CCc1cc2c(=O)n(Cc3ccco3)c(SCc3c(C)noc3C)nc2s1	2.6µM*	?	15µM*	5.8µM*	3.3µM*	2.9µM*
Cc1cccc(N2CCN(C(=O)Cn3c(C)c4cnn(-c5ccccc5)c(=O)c4c3C)CC2)c1C	·	·	·	?	·	i
CC(=O)/C(C#N)=C1\NC(=O)C(Cc2ccccc2Cl)S1 (centres undefined)	-4%[9.22 µM]	-23%	3.7µM*	3.3µM*	?	?
O=[N+]([O-])c1ccc(N=Nc2ccc(O)c3ccccc23)cc1	?	26µM*	?	?	?	15µM*
O=C(Nc1nc2ccccc2s1)c1ccc([N+](=O)[O-])o1	16µM*	?	-14%	?	21µM*	?
COc1ccccc1N1CCN(C(=O)c2ccc(-c3ccc(Cl)cc3)o2)CC1	?	7.3µM*	5.2µM*	4.6µM*	?	?
CCN(C[C@H]1N[C@@](Cc2ccccc2)(C(=O)OC)[C@H]2C(=O)N(Cc3ccccc3)C(=O)[C@@H]12)C(=O)C1CCCCC1	?	0%	0%	i	-19%	i
CNS(=O)(=O)c1cccc(C(=O)OCC(=O)NC(C)CCc2ccccc2)c1 (centres undefined)	-9%	8%	0%	i	4%	i
O=C(CS(=O)(=O)c1cccc2nsnc12)NCc1ccccc1	·	·	·	i	·	?
CCOC(=O)c1sc2cccc(F)c2c1S(=O)(=O)NCc1ccccc1Cl	·	·	·	i	·	i
COC(=O)C1=CN(Cc2ccccc2)C=C(C(=O)OC)C1c1ccc(OC)c(OC)c1	9%	13%	9%	i	14%	i
O=C1[C@@H]2Cc3ccccc3CN2C(=O)N1c1cccc(F)c1	-4%	27%	0%	i	16%	i
CCCCCn1c(=O)[nH]c2cc(C(=O)Nc3cc(OC)cc(OC)c3)ccc2c1=O	·	·	·	i	·	i
COc1ccc(CNC(=O)c2sc(=O)n(Cc3ccc(C)cc3)c2C)cc1OC	·	4%	-1%	i	·	18µM*
COc1cc2nc(C#N)nc(N)c2cc1OC	·	21%	16%	·	·	·
COc1ccc(-c2onc(C)c2-c2ccccc2)c(O)c1	?	?	16µM*	?	?	?
O=C(Nc1ccc(Oc2cccnc2)cc1)C1CCN(Cc2cc(Cl)ccc2O)CC1	-4%	?	?	16µM*	?	?
O=c1[nH]c(C2CCN(S(=O)(=O)c3ccc4c(c3)OCCO4)CC2)nc2c1nnn2Cc1cccc(F)c1	?	-9%	-12%	i	16%	i
